For assay [1], the target named is Cytochrome P450 2C19 (Homo sapiens) (UniProt P33261). The assay is described as follows: Cytochrome P450 Family 2 Subfamily C Member 19 (CYP2C19) small molecule antagonists: luciferase reporter qHTS assay (AID 1671197). Further: potency means the concentration at half of the fitted maximal effect; nearly all actives have a fitted effect of over 65% in size. An outline of the steps:
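P450-Glo CYP2C19 screening system; proluciferin substrate; DMSO compound stocks; 10 min RT preincubation; NADPH regeneration, 1 h at 37C; luciferin detection reagent, 20 min RT; luminescence as RLU.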
In general terms: A reporter such as luciferase makes a cellular process visible.

For assay [2], the target named is Cytochrome P450 2C9 (Homo sapiens) (UniProt P11712). The assay is described as follows: Cytochrome P450 Family 2 Subfamily C Member 9 (CYP2C9) small molecule antagonists: luciferase reporter qHTS assay (AID 1671198). Further: potency means the concentration at half of the fitted maximal effect; nearly all actives have a fitted effect of over 50% in size. The method in brief: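 P450-Glo proluciferin substrate with CYP2C9 enzyme; 10 min RT preincubation, then NADPH regeneration 1 h at 37C; luciferin detection reagent 20 min RT, luminescence in relative luminescence units.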

The target in assay [3] is Cytochrome P450 1A2 (Homo sapiens) (UniProt P05177). Briefly: Cytochrome P450 Family 1 Subfamily A Member 2 (CYP1A2) small molecule antagonists: luciferase reporter qHTS assay (AID 1671199). Further: potency means the concentration at half of the fitted maximal effect; nearly all actives have a fitted effect of over 50% in size. The method in brief:
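P450-Glo CYP1A2 enzyme–proluciferin substrate mix with compound 10 min at room temperature, then NADPH regeneration 1 h at room temperature. Luciferin detection reagent added, luminescence read after 20 min; furafylline positive control.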

Assay [4] deals with Nuclear receptor subfamily 1 group I member 2 (Rattus norvegicus) (UniProt Q9R1A7). Briefly: Rat pregnane X receptor (rPXR) activation by small molecules, qHTS assay (AID 1346983). Further: on the % scale 0 is the no-effect control and ±100 the full control effect; nearly all actives have a fitted effect of over 20% in size. Particulars: rPXR luciferase reporter cells, One-Glo luminescence, 24 h; max activation: active compounds read high. The method in brief: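 Cell-based rPXR activation assay: rPXR cells, 2,000 per well, rested 5hr at 37 C, then exposed to compounds in DMSO for 24 hr at 37 C. Luciferase activity read by One-Glo luminescence after 30 min at room temperature.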

The target of assay [5] is Nuclear receptor subfamily 1 group I member 2 (Homo sapiens) (UniProt O75469). The assay is described as follows: CYP3A4 induction through human pregnane X receptor (PXR) by small molecules, qHTS assay (AID 1346984). Further: nearly all actives have a fitted effect of over 40% in size. Further: potency means the concentration at half of the fitted maximal effect. On activation: on the % scale 0 is the no-effect control and ±100 the full control effect. An outline of the steps: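 DPX-2 HepG2 cells carrying a PXR response element and CYP3A4-promoter luciferase construct, treated with compounds 24 hr at 37C. Then P450-Glo CYP3A4 Luciferin-IPA substrate (3uM final) for 3 hr at 37C, One-Glo added, luminescence read.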

The target is the same in assay [6]. Briefly: Human pregnane X receptor (PXR) activation by small molecules, qHTS assay (AID 1346985). Further: nearly all actives have a fitted effect of over 40% in size. Further: potency means the concentration at half of the fitted maximal effect. On activation: on the % scale 0 is the no-effect control and ±100 the full control effect. An outline of the steps: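 DPX-2 cells (HepG2 co-transfected with a PXR response element and a CYP3A4-promoter luciferase construct) were seeded at 2,000 per well, rested 5 hr at 37C, then exposed to DMSO-dissolved compounds for 24 hr. Activation was read as luciferase luminescence.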
For orientation: qHTS replaces the single test concentration by a dilution series.

For assay [7], the target named is Cytochrome P450 2D6 (Homo sapiens) (UniProt P10635). Briefly: Cytochrome P450 Family 2 Subfamily D Member 6 (CYP2D6) small molecule antagonists: luciferase reporter qHTS assay (AID 1671196). Further: potency means the concentration at half of the fitted maximal effect; nearly all actives have a fitted effect of over 50% in size. The method in brief: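 Cell-free P450-Glo system: CYP2D6 with proluciferin substrate was pre-incubated with compound for 10 min, then reacted with NADPH regeneration for 1 h at room temperature. Luciferin product was detected after 20 min, and data were reported as relative luminescence units.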

Structures are written as SMILES. Where “and” joins values, the source holds several entries; their conditions need not be identical. Identical values can stand only once. Records with an inconclusive call do not appear. A number with no mark means an inactive call. Calls of active or inactive are those of the source. The call rests on the fitted dose curve; in most records, active means well fitted curve in the direction sought with a large enough effect in the repeat runs; inconclusive means weak or mixed curves; inactive means no such curve, though single readings can be large; an effect the other way counts as inactive or inconclusive. Non-standard residues stand in square brackets, D forms with d. Residues, ends and D or L forms follow the SMILES beside them. Orn = NCCC[C@H](N)C(=O)O

Nuclear receptor subfamily 1 group I member 2 (Rattus norvegicus), sequence (Q9R1A7 whole entry, looked up): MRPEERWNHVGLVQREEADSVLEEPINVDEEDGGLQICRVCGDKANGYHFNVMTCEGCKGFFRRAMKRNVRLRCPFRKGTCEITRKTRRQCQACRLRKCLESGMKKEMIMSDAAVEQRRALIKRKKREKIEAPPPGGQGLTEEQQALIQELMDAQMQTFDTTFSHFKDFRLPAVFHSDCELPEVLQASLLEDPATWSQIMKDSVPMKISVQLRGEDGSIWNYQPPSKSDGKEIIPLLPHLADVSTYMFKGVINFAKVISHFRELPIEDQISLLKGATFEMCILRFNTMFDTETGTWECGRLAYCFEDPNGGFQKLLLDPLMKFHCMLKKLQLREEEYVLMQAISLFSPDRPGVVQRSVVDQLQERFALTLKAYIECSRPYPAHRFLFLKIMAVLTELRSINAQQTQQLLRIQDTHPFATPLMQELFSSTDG
Cytochrome P450 2C9 (Homo sapiens), sequence (P11712 whole entry, looked up): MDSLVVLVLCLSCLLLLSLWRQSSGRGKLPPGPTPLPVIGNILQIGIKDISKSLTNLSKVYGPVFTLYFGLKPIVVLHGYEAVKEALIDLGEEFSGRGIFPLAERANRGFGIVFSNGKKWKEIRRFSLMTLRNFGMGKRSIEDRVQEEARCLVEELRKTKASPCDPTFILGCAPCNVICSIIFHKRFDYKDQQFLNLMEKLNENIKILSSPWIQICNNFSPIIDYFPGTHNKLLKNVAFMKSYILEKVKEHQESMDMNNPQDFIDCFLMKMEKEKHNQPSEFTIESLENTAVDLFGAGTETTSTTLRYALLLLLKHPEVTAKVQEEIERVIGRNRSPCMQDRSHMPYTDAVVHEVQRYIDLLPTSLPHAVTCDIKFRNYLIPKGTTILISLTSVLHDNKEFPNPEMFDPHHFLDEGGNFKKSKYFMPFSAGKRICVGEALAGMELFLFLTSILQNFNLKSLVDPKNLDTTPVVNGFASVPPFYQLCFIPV
Cytochrome P450 1A2 (Homo sapiens), sequence (P05177 whole entry, looked up): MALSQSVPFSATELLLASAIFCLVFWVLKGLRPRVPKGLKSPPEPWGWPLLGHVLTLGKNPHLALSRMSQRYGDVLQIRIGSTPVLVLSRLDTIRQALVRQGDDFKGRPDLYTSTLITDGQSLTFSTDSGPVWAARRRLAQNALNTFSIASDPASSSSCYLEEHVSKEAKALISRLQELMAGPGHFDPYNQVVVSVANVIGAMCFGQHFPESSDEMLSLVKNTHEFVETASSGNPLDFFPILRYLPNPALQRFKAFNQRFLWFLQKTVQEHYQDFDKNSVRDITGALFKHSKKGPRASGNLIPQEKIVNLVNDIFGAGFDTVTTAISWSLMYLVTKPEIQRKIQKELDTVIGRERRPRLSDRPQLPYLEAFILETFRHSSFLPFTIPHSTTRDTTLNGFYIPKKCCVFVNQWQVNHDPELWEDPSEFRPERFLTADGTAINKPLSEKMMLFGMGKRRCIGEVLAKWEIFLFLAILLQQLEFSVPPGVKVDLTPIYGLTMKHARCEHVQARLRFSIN
Cytochrome P450 2C19 (Homo sapiens), sequence (P33261 whole entry, looked up): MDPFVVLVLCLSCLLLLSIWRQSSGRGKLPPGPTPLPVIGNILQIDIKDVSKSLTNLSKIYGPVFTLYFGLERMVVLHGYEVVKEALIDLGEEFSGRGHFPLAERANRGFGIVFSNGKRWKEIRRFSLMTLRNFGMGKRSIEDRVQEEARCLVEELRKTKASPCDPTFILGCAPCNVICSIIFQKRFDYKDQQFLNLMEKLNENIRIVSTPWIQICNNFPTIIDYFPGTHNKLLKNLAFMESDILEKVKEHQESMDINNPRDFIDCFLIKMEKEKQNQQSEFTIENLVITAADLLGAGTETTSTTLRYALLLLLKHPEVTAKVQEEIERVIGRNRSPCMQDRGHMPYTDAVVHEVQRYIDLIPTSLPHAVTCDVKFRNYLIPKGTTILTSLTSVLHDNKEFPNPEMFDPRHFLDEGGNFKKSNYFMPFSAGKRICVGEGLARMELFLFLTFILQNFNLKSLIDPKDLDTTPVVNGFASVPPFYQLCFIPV
Cytochrome P450 2D6 (Homo sapiens), sequence (P10635 whole entry, looked up): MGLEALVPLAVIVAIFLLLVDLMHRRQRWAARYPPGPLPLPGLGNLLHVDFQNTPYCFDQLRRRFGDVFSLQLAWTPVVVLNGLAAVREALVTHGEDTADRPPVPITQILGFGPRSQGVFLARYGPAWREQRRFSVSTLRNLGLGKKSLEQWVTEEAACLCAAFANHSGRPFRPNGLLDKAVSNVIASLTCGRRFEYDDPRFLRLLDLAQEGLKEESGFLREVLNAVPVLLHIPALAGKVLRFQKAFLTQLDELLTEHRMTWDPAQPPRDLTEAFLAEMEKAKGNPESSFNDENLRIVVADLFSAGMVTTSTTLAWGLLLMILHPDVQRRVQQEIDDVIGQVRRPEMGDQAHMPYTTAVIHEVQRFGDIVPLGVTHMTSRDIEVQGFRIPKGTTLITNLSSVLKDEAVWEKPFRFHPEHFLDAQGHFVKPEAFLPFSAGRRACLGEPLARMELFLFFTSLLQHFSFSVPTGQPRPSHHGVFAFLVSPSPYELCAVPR

On to `CC/C=C\C/C=C\C/C=C\CCCCCCCC(=O)OC`, for which the Potency is 56.4 µM (active) in assay [1], 28.3 µM (active) in assay [2] and 63.3 µM (active) in assay [3].
Take `N[C@@H](Cc1cnc[nH]1)C(=O)O`: the max activation in assay [4] was -4.66%. In addition, the Potency result in assay [5] and in assay [6] was “inactive” in each case.
Regarding `O=c1[nH]c(=O)n([C@H]2C[C@H](O)[C@@H](CO)O2)cc1/C=C/Br`, in assay [4], the max activation was -6.99%. Also, the Potency result in assay [5] and in assay [6] was “inactive” in each case.
With `CCCCCCCCCC(=O)NO`, the max activation in assay [4] was -0.53%. Further, the Potency result in assay [5] and in assay [6] was “inactive” in each case.
In the case of `CC(C)C[C@@H]1NC(=O)[C@H](CCCN)NC(=O)[C@H](C(C)C)NC(=O)[C@@H]2CCCN2C(=O)[C@@H](Cc2ccccc2)NC(=O)[C@H](CC(C)C)NC(=O)[C@H](CCCN)NC(=O)[C@H](C(C)C)NC(=O)[C@@H]2CCCN2C(=O)[C@@H](Cc2ccccc2)NC1=O` (cyclo(V[Orn]L[dF]PV[Orn]L[dF]P)), the max activation in assay [4] was -16.3%. Further, the Potency result in assay [5] and in assay [6] was “inactive” each time.
`CCC(=O)OC(OP(=O)(CCCCc1ccccc1)CC(=O)N1C[C@H](C2CCCCC2)C[C@H]1C(=O)O)C(C)C` (stereo partly drawn): in assay [4], the max activation is -3.49%. Further, the Potency result in assay [5] and in assay [6] was “inactive” each time.
For `C=CCN1C(=O)C(CC(C)C)NC1=S` (stereo not drawn), in assay [4], the max activation was 12.3%. For the same compound, the Potency result in assay [5] and in assay [6] was “inactive” throughout.
Take `c1ccc(-n2cnnn2)cc1`: in assay [4], the max activation is -5.33%. For the same compound, the Potency result in assay [5] and in assay [6] was “inactive” each time.
Regarding `COc1cc2c(cc1OC)[C@@H](Cc1cc(OC)c(OC)c(OC)c1)[N+](C)(CCCOC(=O)CC/C=C/CCC(=O)OCCC[N+]1(C)CCc3cc(OC)c(OC)cc3[C@H]1Cc1cc(OC)c(OC)c(OC)c1)CC2` (stereo partly drawn), the max activation in assay [4] was -6.15%. In addition, the Potency entry in assay [5] and in assay [6] was “inactive” each time.
As to `CCOc1ccc(NC(=S)Nc2ccc(OCC)cc2)cc1`, in assay [4], the max activation was -1.61%. Moreover, the Potency result in assay [5] and in assay [6] was “inactive” throughout.
As to `O=C1CCC(c2ccccc2)(C2CCN(Cc3ccccc3)CC2)C(=O)N1` (stereo not drawn), the max activation in assay [4] was 4.99%. In addition, the Potency is 14.1 µM (active) in assay [5] and 5.62 µM (active) in assay [6].
In the same order, the values of `O=C(O)/C=C/C(=O)Nc1ccc(S(=O)(=O)Nc2nccs2)cc1` are -4.08%, “inactive” and “inactive”.
In the same order, the values of `OCl` are 0.862%, “inactive” and “inactive”.
In the same order, the values of `Nc1nc(/C(=C/CC(=O)O)C(=O)N[C@@H]2C(=O)N3C(C(=O)O)=CCS[C@H]23)cs1` are -1.46%, “inactive” and “inactive”.
Regarding `CC(C)NCC1CCc2cc(CO)c([N+](=O)[O-])cc2N1` (stereo not drawn), in assay [4], the max activation was -0.344%. The Potency result in assay [5] and in assay [6] was “inactive” each time.
Turning to `Cc1ccc(C(C)(C)c2ccc(C)cc2)cc1`, the max activation in assay [4] is -4.5%. Further, the Potency entry in assay [5] and in assay [6] was “inactive” in each case.
For the compound `COc1cccc(-c2ccc(/C=C\CN3CCCCCC3)cc2Cl)c1`, the Potency was 2.51 µM (active) in assay [7], 44.6 µM (active) in assay [1], 35.4 µM (active) in assay [2] and 56.1 µM (active) in assay [3].
As for `CCOC(=O)Cc1ccc(-c2ccccc2)cc1`, the max activation in assay [4] was -3.15%. Besides, the Potency entry in assay [5] and in assay [6] was “inactive” throughout.
In the case of `O=C(O)/C=C/C(O)c1ccc(Cl)cc1` (stereo not drawn), the max activation in assay [4] is -1.46%. Besides, the Potency result in assay [5] and in assay [6] was “inactive” throughout.
`CO/N=C(\C(=O)N[C@@H]1C(=O)N2C(C(=O)[O-])=C(C[n+]3ccc(N)n3CCO)CS[C@H]12)c1csc(N)n1`: the max activation in assay [4] was -1.9%. For the same compound, the Potency entry in assay [5] and in assay [6] was “inactive” each time.
In the case of `CN1C(C(=O)Nc2ccccn2)C(=O)c2sc(Cl)cc2S1(=O)=O` (stereo not drawn), the max activation in assay [4] was -4.75%. The Potency entry in assay [5] and in assay [6] was “inactive” in each case.
Take `O=C(CCCN1CCN2CCCC2C1)c1ccc(F)cc1` (stereo not drawn): the max activation in assay [4] is 1.23%. Besides, the Potency result in assay [5] and in assay [6] was “inactive” throughout.
Consider `Cc1cc(C(=O)NCCc2ccc(S(=O)(=O)NC(=O)NN3CCCCCC3)cc2)no1`, for which, in assay [4], the max activation is -0.977%. Moreover, the Potency result in assay [5] and in assay [6] was “inactive” throughout.
As to `C[N+](C)(C)CCOP(=O)(O)OP(=O)([O-])OC[C@H]1O[C@@H](n2ccc(N)nc2=O)[C@H](O)[C@@H]1O`, the max activation in assay [4] is -1.05%. Also, the Potency result in assay [5] and in assay [6] was “inactive” in each case.
Consider `CC(C)[N+]1(C)[C@@H]2CC[C@H]1CC(OC(=O)C(CO)c1ccccc1)C2` (stereo partly drawn), for which, in assay [4], the max activation was -2.6%. In assay [6], the Potency result was “inactive”.
As to `CCCCCCCCCCCCCCCC(=O)OC[C@H](COP(=O)([O-])OCC[N+](C)(C)C)OC(=O)CCCCCCCCCCCCCCC`, the max activation in assay [4] is 0.686%. The Potency result in assay [5] and in assay [6] was “inactive” throughout.
As to `CC(C)C[C@H](NC(=O)[C@@H](COC(C)(C)C)NC(=O)[C@H](Cc1ccc(O)cc1)NC(=O)[C@H](CO)NC(=O)[C@H](Cc1c[nH]c2ccccc12)NC(=O)[C@H](Cc1cnc[nH]1)NC(=O)[C@@H]1CCC(=O)N1)C(=O)N[C@@H](CCCN=C(N)N)C(=O)N1CCC[C@H]1C(=O)NNC(N)=O`, in assay [4], the max activation is -1.54%. The Potency result in assay [5] and in assay [6] was “inactive” in each case.
As for `Cc1c(O)c(=O)ccn1C`, in assay [4], the max activation is -3.64%. Moreover, the Potency entry in assay [5] and in assay [6] was “inactive” in each case.
Regarding `CC1=C(/C=C/C(C)=C/C=C/C(C)=C/C=C/C=C(C)/C=C/C=C(C)/C=C/C2=C(C)CCCC2(C)C)C(C)(C)CCC1`, the max activation in assay [4] was -2.1%. In addition, the Potency entry in assay [5] and in assay [6] was “inactive” throughout.
As to `OCC1(CO)COC(C(Cl)(Cl)Cl)OC1`, the max activation in assay [4] was -2.81%. In addition, the Potency entry in assay [5] and in assay [6] was “inactive” each time.
Take `O=C(O)COc1ccccc1/C=N/NC(=O)c1ccncc1`: the max activation in assay [4] is -3.2%. Besides, the Potency result in assay [5] and in assay [6] was “inactive” in each case.
In the case of `C[S+](CC[C@H](N)C(=O)O)C[C@H]1O[C@@H](n2cnc3c(N)ncnc32)[C@H](O)[C@@H]1O` (stereo partly drawn), in assay [4], the max activation was -2.9% and 0.617%. For the same compound, the Potency entry in assay [5] and in assay [6] was “inactive” throughout.
Turning to `Cc1c(N)nc([C@H](CC(N)=O)NC[C@H](N)C(N)=O)nc1C(=O)N[C@H](C(=O)N[C@H](C)[C@@H](O)[C@H](C)C(=O)N[C@H](C(=O)NCCc1nc(-c2nc(C(=O)NCCCCN=C(N)N)cs2)cs1)[C@@H](C)O)[C@@H](O[C@@H]1O[C@@H](CO)[C@@H](O)[C@H](O)[C@@H]1O[C@H]1O[C@H](CO)[C@@H](O)[C@H](OC(N)=O)[C@@H]1O)c1cnc[nH]1`, the max activation in assay [4] is -0.9%. For the same compound, the Potency result in assay [5] and in assay [6] was “inactive” each time.
Consider `CNC(=O)C[C@@H](N)C(=O)N[C@@H](C(=O)N[C@@H]1C(=O)N2[C@@H]1SC(C)(C)[C@@H]2C(=O)O)c1ccc(O)cc1`, for which, in assay [4], the max activation was -2.18%. The Potency result in assay [5] and in assay [6] was “inactive” throughout.
For the compound `C(=C\c1ccncc1)/c1ccccc1`, the Potency entry in assay [5] and in assay [6] was “inactive” each time.
Take `COc1c(O)cc2c(c1O)[C@@H]1O[C@H](CO)[C@@H](O)[C@H](O)[C@H]1OC2=O`: the max activation in assay [4] is -0.0644%. Further, the Potency result in assay [5] and in assay [6] was “inactive” in each case.
For `CC(C)CCC[C@@H](C)[C@H]1CC[C@H]2[C@@H]3CC=C4C[C@@H](O)CC[C@]4(C)[C@H]3CC[C@]12C`, the max activation in assay [4] was -2.66%. The Potency result in assay [5] and in assay [6] was “inactive” each time.
Take `O=S(=O)(O)CC(S)CS` (stereo not drawn): the max activation in assay [4] was -6.49%. Further, the Potency entry in assay [5] and in assay [6] was “inactive” each time.
Turning to `NC[C@@H]1CC[C@@H](N)[C@@H](O[C@H]2[C@H](O)[C@@H](O[C@H]3O[C@H](CO)[C@@H](O)[C@H](N)[C@H]3O)[C@H](N)C[C@@H]2N)O1`, in assay [4], the max activation is -0.783%. In addition, the Potency result in assay [5] and in assay [6] was “inactive” each time.
Consider `CC[C@H](C)C(=O)O[C@H]1CCC=C2C=C[C@H](C)[C@H](CC[C@@H]3C[C@@H](O)CC(=O)O3)[C@H]21`, for which the Potency entry in assay [5] and in assay [6] was “inactive” each time.

(Values after PubChem BioAssay (Tox21).)
